Laboratory results reported in PubChem BioAssay AID488922 (Johns Hopkins Ion Channel Center, 2010).
The whole screen tested about 310,000 compounds, of which about 3,800 (1.2%) were called active.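 The calls were made as follows: active = ratio B-score over 3 SD below the library mean, with starting fluorescence within 5 SD of its mean; inactive = the rest, inconclusive results apart.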 The list comes from a sample in which actives are over-represented; it also holds similar structures and randomly drawn compounds.

target: Potassium channel subfamily K member 9 (Homo sapiens) (UniProt Q9NPC2); assay: blockers of human TASK-3 (KCNK9) channel – HEK293 cells, thallium flux, primary screen (AID 488922); settings: HEK293 KCNK9, FluxOR thallium flux fluorescence, at 10 µM; hits give low values;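 as to B-score: negative B-score means less thallium flux so channel inhibition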
Sequence (Q9NPC2 whole entry, looked up): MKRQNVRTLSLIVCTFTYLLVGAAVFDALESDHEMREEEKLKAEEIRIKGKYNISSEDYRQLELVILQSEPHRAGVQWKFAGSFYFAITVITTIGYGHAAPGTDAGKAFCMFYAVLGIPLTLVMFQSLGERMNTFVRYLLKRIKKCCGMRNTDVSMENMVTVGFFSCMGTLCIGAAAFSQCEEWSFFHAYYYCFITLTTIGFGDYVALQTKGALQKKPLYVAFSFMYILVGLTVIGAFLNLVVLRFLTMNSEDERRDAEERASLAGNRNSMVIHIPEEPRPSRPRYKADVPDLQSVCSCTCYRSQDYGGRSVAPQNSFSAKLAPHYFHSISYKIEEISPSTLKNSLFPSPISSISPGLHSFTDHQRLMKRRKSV

B-score, active:
O=C(/C=C/NNC(=O)c1cccc(Br)c1)c1ccccc1 -12.9
CC(/C=N/NC(=O)c1cc(-c2ccc3ccccc3c2)n[nH]1)=C\c1ccco1 -6.63
Cc1cc(Oc2ccc(Cl)cc2)nc(SCC(=O)c2ccccc2)n1 -11.2
FC(F)(F)c1cc(-c2ccco2)nc(NCc2ccc(Cl)cc2)n1 -8.22
CCCCCCCCn1c2c(c(=N)c3c1CCC3)CCCC2 -14.2
C=CCc1cc(S(=O)(=O)c2ccc(O)c(CC=C)c2)ccc1O -11.9
CCCCCCCCCCOC(=O)Cn1c(COc2ccc(C)cc2)[n+](C)c2ccccc21 -11.4
COc1cccc(CNc2nc(C(F)(F)F)nc3ccccc23)c1 -8.03
CCC(C)(C)n1nnnc1C(c1ccccc1OC)N1CCSCC1 (configuration not stated) -7.08
COc1ccc(OC)c(C(O)c2nc3ccccc3n2C)c1 (configuration not stated) -7.74
O=C(Nc1ccccc1[N+](=O)[O-])C1C(c2ccccc2)=C1c1ccccc1 -8.24
O=C(Nc1ccc(Oc2ccccc2)cc1)c1ccco1 -10.1
O=C(CNCCC1=CCCCC1)Nc1ccccc1N1CCCCCC1 -8.91
CCOC(=O)c1cc2sccc2n1Cc1ccc(C#N)cc1 -12.8

B-score, inactive:
CCC(=O)N1CCN(c2ccccc2NC(=O)COc2cccc(C)c2C)CC1
OCCCNC(c1ccccc1)c1ccc(O)cc1 (configuration not stated)
CC(C)c1nnc(NC(=O)C2CC(=O)N(CCc3ccc(F)cc3)C2)s1 (configuration not stated)
CCC(C)C(=O)Nc1ccccc1N1CCN(c2ccc(F)cc2)CC1 (configuration not stated)
O=C(NN1C(=O)C2C3C=CC(O3)C2C1=O)c1ccccc1 (configuration not stated)
Cc1cc(C)c(C)c(S(=O)(=O)N2CCN(C(=O)c3ccc4c(=O)n5c(nc4c3)CCC5)CC2)c1C
O=C(CN1CCN(Cc2ccccc2)CC1)Nc1ccc(F)c(F)c1
O=C(CCc1n[nH]c(=O)[nH]c1=O)N/N=C/c1ccc(Br)o1
CCCn1nc(Oc2nc(NC(C)C)nc(N(C)C)n2)ccc1=O
CN(C)C(=O)c1ccc2c(c1)C1C3CCC(C3)C1C(c1ccccc1)N2 (configuration not stated)
COc1ccc(NC(=O)CN(C)C(=O)CC2CCCCC2)cc1
CCN(CC)CCNC(=O)c1ccc(NC(=O)c2c(F)cccc2Cl)cc1
CC(C)(C)OC(=O)NNc1c2ccccc2nc2ccccc12
Cc1cccc(C(=O)Nc2ccc(C(=O)N/N=C/c3cccc(C)n3)cc2)c1
CCOC(=O)c1nnn2c3ccccc3c(=O)n(C)c12
Cc1n[nH]c(=O)c2c1nnn2Cc1ccc(F)cc1
CCc1cc(=O)oc2cc(OCC(=O)N3CCCc4ccccc43)ccc12
COCCNC(=S)N(Cc1cccnc1)Cc1ccc(OC)c(OC)c1
COc1ccc(/C=C2\CCCC3C2=NN(C(=O)c2scnc2C)C3c2ccc(OC)cc2)cc1 (configuration not stated)
O=C(COc1ccc2c3c(c(=O)oc2c1)CCCC3)NCC(O)c1ccccc1 (configuration not stated)
Cc1cccc2cc(CN(Cc3ccc4c(c3)OCO4)Cc3nnnn3C3CCCC3)c(=O)[nH]c12
C=CCn1c(SCC(=O)c2c(N)n(C)c(=O)n(C)c2=O)nc2sc(CC)cc2c1=O
COc1ccc(C2CC(c3cccs3)=NN2c2nc(C)c(C(C)=O)s2)cc1OC (configuration not stated)
O=C(c1cc2sccc2n1Cc1ccc(F)cc1)N1CCc2ccccc21
CCCC(C(=O)n1nc(C)cc1C)C(NS(=O)(=O)c1ccc(C)cc1)c1ccccc1 (configuration not stated)
O=C(c1cccc(S(=O)(=O)N2CCCC2)c1)N(Cc1ccco1)C1CCS(=O)(=O)C1 (configuration not stated)
COc1ccccc1N1CCN(c2ccc([N+](=O)[O-])nc2)CC1
Cc1ccc(NC(=O)CC2C(=O)N(Cc3ccccc3)C(=S)N2NC(=O)c2cccc(F)c2)c(C)c1 (configuration not stated)
COc1ccc(C(=O)N(Cc2ccc(N(C)C)cc2)C2CCS(=O)(=O)C2)cc1 (configuration not stated)
COc1ccc(-n2ncc3c2CC(C)(C)CC3NC(=O)CCc2c(C)noc2C)cc1 (configuration not stated)
COc1ccccc1/C=C/C(=O)NC1CC2CCC1C2 (configuration not stated)
O=C(NCCc1ccc(Cl)cc1Cl)c1cc([N+](=O)[O-])c[nH]c1=O
CC1CCCN(CCCNC(=O)CN2C(=O)COc3ccc(S(=O)(=O)N4CCOCC4)cc32)C1 (configuration not stated)
CNc1ccc([N+](=O)[O-])cc1C(=O)O
O=C(NCc1ccccn1)Nc1ccc(Cl)cc1
Cc1ccc(S(=O)(=O)NC(C)C(=O)NCc2ccc(Cl)cc2)cc1 (configuration not stated)
Cc1cc([N+](=O)[O-])ccc1NC1CCCC1
CCCCCCCC1(C)NC(=O)N(CC(=O)Nc2cc(C)on2)C1=O (configuration not stated)
CC(C)[C@@H](NC(=O)OC(C)(C)C)C(=O)NCC1CCC(C(=O)N[C@@H](Cc2ccccc2)C(=O)O)CC1 (some centres not stated)
COc1ccc(OC)c(C(c2nnnn2C(C)(C)C)N2CCc3ccccc3C2)c1 (configuration not stated)
Cc1cc(NC(=O)/C=C/C(=O)N(CC(=O)NC2CCCC2)c2ccc(F)cc2)no1
CC(OC(=O)c1ccccc1OCc1ccc(Cl)cc1)C(N)=O (configuration not stated)
O=C1CC2(CC(c3ccc(Cl)cc3)=NO2)C(=O)N1c1ccccc1 (configuration not stated)
CC1(C)CC(=O)C(C2c3ccccc3S(=O)(=O)c3ccccc32)C(=O)C1
CN(C)c1ccc(CNC(=O)CN2C(=O)COc3ccc(S(=O)(=O)N4CCCC4)cc32)cc1
CCOC(=O)C1CCc2nc3ccccc3c(=O)n21 (configuration not stated)
CC1(C)C2CC[C@]3(C)C(CC=C4[C@@H]5C[C@@](C)(CO)CC[C@]5(C(=O)O)CC[C@]43C)[C@@]2(C)CC[C@@H]1O (some centres not stated)
Cc1cc(C)c(S(=O)(=O)N(C)CC(=O)NCC2CCCO2)c(C)c1 (configuration not stated)
Cn1ncc2c(N3CCCCC3)nc(NCCCO)nc21
COC(=O)c1cc2nc(-c3ccccc3)cc(C(F)(F)F)n2n1
Cc1cccc(NC(=O)c2sc3nc(N4CCOCC4)c4c(c3c2N)CCCC4)c1
CCOn1c(SC(C)C)nc2ccccc2c1=O
CN(C)c1ccc(/C=N\S(=O)(=O)c2ccccc2)cc1
